Experimental findings from PubChem BioAssay (Tox21) are described below.

For the assay, the target named is D(2) dopamine receptor (Homo sapiens) (UniProt P14416). The assay can be described thus: Dopamine D2 receptor (DRD2) small molecule antagonists, cell-based qHTS assay (AID 1963595). The method, boiled down: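 HEK293 cells stably expressing DRD2, preincubated with 0.1 mM Ro20-1724 and compounds 10 min, were stimulated with 200 nM NKH477 plus 12 nM quinpirole for 30 min at room temperature; cAMP measured by HTRF (665/620 nm).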
In general terms: qHTS replaces the single test concentration by a dilution series.

Molecules are shown by their SMILES. Where “and” joins values, the source holds several entries; their conditions need not be identical. Identical values can stand only once. Results filed as inconclusive are left out. A call without a number means that no potency is given here. Some structures have more than one record in an assay (separate samples or runs), and their calls can disagree. Calls of active or inactive are those of the source. The call rests on the fitted dose curve; in most records, active means well fitted inhibition curve with a large enough effect in the signal ratio in the repeat runs, with a control signal flat; inconclusive means weak or mixed curves, or effect the other way; inactive means flat fitted curve, though single readings scatter; the % refers to the signal ratio.
Potency means the concentration at half of the fitted maximal effect.

Sequence of D(2) dopamine receptor (Homo sapiens) (P14416 whole entry, looked up): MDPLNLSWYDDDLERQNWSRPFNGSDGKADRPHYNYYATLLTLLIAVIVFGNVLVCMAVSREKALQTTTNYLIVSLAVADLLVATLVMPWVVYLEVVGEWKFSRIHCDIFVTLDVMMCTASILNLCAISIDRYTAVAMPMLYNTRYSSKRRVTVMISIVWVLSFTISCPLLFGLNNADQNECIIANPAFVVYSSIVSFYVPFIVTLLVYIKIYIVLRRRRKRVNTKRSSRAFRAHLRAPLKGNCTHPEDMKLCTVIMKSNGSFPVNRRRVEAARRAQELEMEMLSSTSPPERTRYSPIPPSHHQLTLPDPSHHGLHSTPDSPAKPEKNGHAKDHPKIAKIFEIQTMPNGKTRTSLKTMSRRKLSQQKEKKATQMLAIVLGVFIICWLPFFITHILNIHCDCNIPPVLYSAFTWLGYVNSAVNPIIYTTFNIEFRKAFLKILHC

On to `C=CC(=O)OCCCCCC`, for which the Potency result is “inactive”.

In the case of `CCCCCCC(C)(C)C(=O)O`, the Potency result was “inactive”. For `CC(=O)NCCO`, the Potency entry is “inactive”. In the case of `CCCCCCCCC1CCC(=O)O1` (centres undefined), the Potency result was “inactive”. Turning to `NNc1nncc2ccccc12`, the Potency result was “inactive and 10.3 µM (active)”. Regarding `NC(=S)N/N=C/c1cccnc1`, the Potency entry was “inactive”. Turning to `CCCC(C)CO` (centres undefined), the Potency result is “inactive”.

`CC(C)(c1ccccc1)c1ccc(Nc2ccc(C(C)(C)c3ccccc3)cc2)cc1`: the Potency entry is “inactive”. Consider `C=C(C)C(=O)OCCCCCCOC(=O)C(=C)C`, for which the Potency entry was “inactive”.

In the case of `CCOC(=O)c1c(C)n(C)c2ccc(O)cc12`, the Potency entry is “inactive”.

Consider `OCCCC1CCCCC1`, for which the Potency entry was “inactive”.

Regarding `O=S(=O)(O)CC(O)CCl` (centres undefined), the Potency entry was “inactive”.

On to `O=[N+]([O-])c1ccc2c(c1)Cc1ccccc1-2`, for which the Potency entry is “inactive”.

For `Nc1cc([N+](=O)[O-])ccc1O`, the Potency entry was “inactive”. Turning to `c1ccc(CNCc2ccccc2)cc1`, the Potency result is “inactive”.

Regarding `Cc1cc(C)cc(O)c1`, the Potency result was “inactive”.

For the compound `CC(C)CCCCOC(=O)c1ccccc1C(=O)OCCCCC(C)C`, the Potency entry is “inactive”. For the compound `CC(C)CC(O)CC(C)C`, the Potency entry was “inactive”. In the case of `N=C(N)c1ccc2cc(OC(=O)c3ccc(N=C(N)N)cc3)ccc2c1`, the Potency entry was “inactive”.

For `CCOCCOCC`, the Potency entry is “inactive”. In the case of `C=CC(=O)NC(C)C`, the Potency entry is “inactive”. In the case of `O=C(O)CNc1ccccc1`, the Potency result is “inactive”. In the case of `OCC#CCO`, the Potency result is “inactive”. On the same count and under the same terms, the value for `CCc1ccc(Br)cc1` was “inactive”; that for `O=c1[nH][nH]c(=O)c2cc([N+](=O)[O-])ccc12` was “inactive”. In the case of `CCCCCCOC(=O)C(C)CC` (centres undefined), the Potency result is “inactive”. Turning to `CCCCCCCCCCCCCCC(=O)NC(CO)CCCCCCCCCCCCCC` (centres undefined), the Potency result is “inactive”.

`CC(C)CCCO`: the Potency result is “inactive”. Turning to `c1ccc(CSCc2ccccc2)cc1`, the Potency entry was “inactive”.

Turning to `CN(C(=O)c1c(O)c2ccccc2n(C)c1=O)c1ccccc1`, the Potency entry was “inactive”. As to `CC(C)(O)C(=O)O`, the Potency entry was “inactive”. In the case of `c1ccsc1`, the Potency entry was “inactive”. For `CCCCOC(O)CC` (centres undefined), the Potency entry was “inactive”. With `FC(F)(F)C(Cl)(Cl)Cl`, the Potency entry is “inactive”. On the same count and under the same terms, the value for `NS(=O)(=O)c1ccc(N2CCCCS2(=O)=O)cc1` was “inactive”; that for `CC(=O)N[C@@H](CC(C)C)C(=O)O` was “inactive”.

Regarding `CC(=O)OC/C=C/c1ccccc1`, the Potency result is “inactive”.

Consider `CCCCCCCC(=O)N(C)C`, for which the Potency result is “inactive”. With `C1=CCC2CC=CC2C1` (centres undefined), the Potency entry is “inactive”. Still for that read-out and setting: the result for `CC1=NN(c2ccc(S(=O)(=O)O)cc2)C(=O)C1` reads “inactive”; that for `C/C=C/c1ccc(OC)c(OC)c1`, “inactive”; that for `C[N+](C)(CCOc1ccccc1)Cc1cccs1`, “inactive”.

As for `CC(C)C(=O)OC(=O)C(C)C`, the Potency result was “inactive”.

As to `CC(C)=CCCC(C)CCOC(=O)C(C)C` (centres undefined), the Potency result was “inactive”. Consider `O=C1C(c2[nH]c3ccc(S(=O)(=O)O)cc3c2O)=Nc2ccc(S(=O)(=O)O)cc21`, for which the Potency entry is “inactive”. On the same count and under the same terms, the value for `CCOc1ncc(F)c(=O)[nH]1` was “inactive”; that for `CCc1ccc(C=O)cc1` was “inactive”; that for `C=CC(=O)O[C@H]1C[C@@H]2CC[C@@]1(C)C2(C)C` was “inactive”. On the same count and under the same terms, the value for `CCC(OCCCOC)OC(C)=O` (centres undefined) was “inactive”; that for `O=C(O)c1cc(C(=O)O)cc([N+](=O)[O-])c1` was “inactive”; that for `[Cl][Nd]([Cl])[Cl]` was “inactive”.

As to `O=[N+]([O-])c1cncn1CCN1CCOCC1`, the Potency result was “inactive”. In the case of `CCOC(=O)c1ccccc1C`, the Potency entry is “inactive”. `O=[N+]([O-])c1ccc(Oc2ccc([N+](=O)[O-])cc2)cc1`: the Potency entry was “inactive”. Take `Cc1cccc(N(C)C)c1`: the Potency result is “inactive”. In the case of `CO[Si](OC)(OC)c1ccccc1`, the Potency entry was “inactive”. `Cc1cc(C)c(N=Nc2c(O)c(S(=O)(=O)O)cc3cc(S(=O)(=O)O)ccc23)cc1C`: the activity change, negative = inhibition was 0.169% [at 8.38 µM] (inactive). In the case of `Cc1cccc(S(=O)(=O)O)c1C`, the Potency entry is “inactive”. Same read-out and setting: the result for `N#C[C@@H]1C[C@@H]2C[C@@H]2N1C(=O)[C@@H](N)C12CC3CC(CC(O)(C3)C1)C2` reads “inactive”. On to `CNCCS(=O)(=O)O`, for which the Potency result was “inactive”. `N#CC1(c2ccc(F)cc2)CCC(=O)CC1`: the Potency result is “inactive”.

As to `O=C1c2ccccc2C(=O)C1c1ccc2cc(S(=O)(=O)O)cc(S(=O)(=O)O)c2n1`, the Potency entry is “inactive”. On to `CCCCC(O)/C=C(C)/C=C/C=C/C(=O)N1CCCC1=O` (centres undefined), for which the Potency result was “inactive”. In the case of `O=C(O)CNC(=O)c1ccccc1I`, the Potency result is “inactive”. For the compound `O=C(O)c1cc(=O)c2ccccc2o1`, the Potency result is “inactive”. Take `Cc1nc(C)c(C)nc1C`: the Potency entry was “inactive”. Turning to `Nc1nc(=O)n([C@@H]2O[C@H](CO)[C@@H](O)[C@@H]2F)cc1I`, the Potency entry is “inactive”. In the case of `Cc1ccc2ccccc2c1[N+](=O)[O-]`, the Potency result was “inactive”. In the case of `CC(C)Nc1ccccc1`, the Potency result is “inactive”. Turning to `CC(O)CCCCn1c(=O)c2c(ncn2C)n(C)c1=O` (centres undefined), the Potency result is “inactive”. Turning to `CCOc1cc(NC(C)=O)ccc1C(=O)OC`, the Potency result was “inactive”. Take `COc1cc(OC)nc(O[C@H](C(=O)O)C(OC)(c2ccccc2)c2ccccc2)n1`: the Potency entry is “inactive”. For the compound `CCOC(=O)O[C@]1(C(=O)OCCl)CC[C@H]2[C@@H]3CCC4=CC(=O)C=C[C@]4(C)[C@H]3[C@@H](O)C[C@@]21C`, the Potency result is “inactive”. Still for that read-out and setting: the result for `CC(C)OC(C)C` reads “inactive”; that for `CCCCOC(=O)C(=O)OCCCC`, “inactive”; that for `O=C(O)CSCC(=O)NC1CCSC1=O` (centres undefined), “inactive”. Same read-out and setting: the value for `CCCCCCCCCCCCCCCC` was “inactive”; that for `O=C(O)C(=O)Nc1cccc(-c2nn[nH]n2)c1` was “inactive”. On to `CCCCc1ncc(/C=C(\Cc2cccs2)C(=O)O)n1Cc1ccc(C(=O)O)cc1`, for which the Potency entry was “inactive”. Consider `c1ccc2cc3c4ccccc4c4ccccc4c3cc2c1`, for which the Potency entry is “inactive”. `O=C1OC(=O)C2CC=CCC12` (centres undefined): the Potency entry was “inactive”. Turning to `O=c1cc(CO)occ1O`, the Potency result is “inactive”. For `CO[Si](CCCCl)(OC)OC`, the Potency entry is “inactive”. Turning to `CCCCCCCCN(C)C`, the Potency entry is “inactive”.

Regarding `CCCc1ccc(O)cc1`, the Potency entry is “inactive”. Turning to `CCN(CC)C(=O)C1CN2CCc3cc(OC)c(OC)cc3C2CC1OC(C)=O` (centres undefined), the Potency entry was “inactive”.

With `CCN(CC)S(=O)(=O)c1ccc(C(=O)O)cc1`, the Potency result was “inactive”. As for `CCCc1ccccc1`, the Potency result was “inactive”. On to `O=S(=O)(O)c1ccc2c(N=Nc3ccc(S(=O)(=O)O)c4ccccc34)c(O)c(S(=O)(=O)O)cc2c1`, for which the activity change, negative = inhibition was 0.317% [at 8.38 µM] (inactive). Take `FC(F)(F)C(Cl)Br` (centres undefined): the Potency entry is “inactive”. On the same count and under the same terms, the value for `Cc1onc(-c2ccccc2)c1C(=O)Cl` was “inactive”; that for `CC(C)C(=O)OCCOc1ccccc1` was “inactive”. In the case of `Cc1ccc2n[nH]nc2c1`, the Potency result is “inactive”. In the case of `CC(CCO)CCc1ccccc1` (centres undefined), the Potency entry is “inactive”. For the compound `CCCCCCCCOCCC#N`, the Potency entry was “inactive”. For the compound `Cc1ccc(O)c([N+](=O)[O-])c1`, the Potency result is “inactive”. Take `NCCNCCO`: the Potency entry was “inactive”.

As for `Cc1cc(C)cc(N)c1`, the Potency entry is “inactive”.

Consider `CCCCC(CC)COCCC#N` (centres undefined), for which the Potency result is “inactive”.
